Data reported in PubChem BioAssay (NCI).
Compounds without any hit were thinned out: in the full panel of roughly 83,000, 20% have a hit.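 A percent growth of 40 corresponds to 60% growth inhibition; 0 means no net growth; -100 means all cells died. Active threshold: below 10.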 Values without a mark were called inactive. Calls of active or inactive are those of the source.

System: HL-60(TB) leukemia
Assay: NCI-60 one-dose screen, 48 h (100 = growth as untreated, 0 = no growth, -100 = all killed)
Details: 10 µM unless noted

## Cn1c(SCC(=O)Nc2ccc(-c3nc4ccc([N+](=O)[O-])cc4[nH]3)cc2)nc2ccccc2c1=O
  growth: 91.1%

## CC(C)(C)CC(C)(C)n1nnnc1C(Nc1ccccc1)c1cc2cccc3ccc4cccc1c4c32 (stereo not given)
  growth: 101%

## O=C(/C=C/c1csc(Br)n1)NO
  growth: -36.2% (active)

## COc1ccc(C(=O)c2c(N)c(C#N)cn2-c2cccc(OC)c2)cc1
  growth: 3.83% (active)

## CC(C)(C)c1cc(NC(=O)Nc2ccc(-c3cn4c5c(sc4n3)CCc3cn(CCCN4CCCCC4)cc3-5)cc2)no1
  growth: -18.9% (active)

## C#CCOc1cccc(/C(N)=N/C(N)=N/c2nc3ccccc3s2)c1
  growth: 88.8%

## Brc1cc(-c2cc(-c3ccc4c(c3)OC=CO4)[nH]n2)cs1
  growth: 91.6%

## O=C(Nc1cccc(Cl)c1)Nc1nc2cc([N+](=O)[O-])ccc2o1
  growth: 52.7%

## CC(=O)N(C)C1CCc2c(sc(NC(=O)c3ccc(C(C)(C)C)cc3)c2C(N)=O)C1 (stereo not given)
  growth: 40.4%

## COc1cc(/C=N/NC(=O)c2cn(C3CC3)c3c(OC)c(N4CC5CCCNC5C4)c(F)cc3c2=O)ccc1O (stereo not given)
  growth: -40.3% (active)
